From PubChem BioAssay (NCI)
This is part of a sample that, as a whole, favours compounds with a hit. Of some 79,000 tested, about 15% had one in any assay. Cut-off read from the data, not from the text of the source: active = growth inhibition above about 70%; inactive = the rest.

Assays:
[1] = NCI Yeast Anticancer Drug Screen. Data for the rad50 strain (AID 155);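 note: 0% = growth of vehicle-only cultures of the same strain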; settings: S. cerevisiae rad50 strain growth inhibition; at 50.0 µM; hits give high values
Method in brief: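 Readout: growth inhibition relative to vehicle-treated cultures. Compound exposure was carried out in a genetically defined yeast strain deficient in DNA damage repair.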

[2] = NCI Yeast Anticancer Drug Screen. Data for the mec2-1 strain (AID 157); settings: S. cerevisiae mec2-1 strain, at 50.0 µM, hits give high values
Method in brief: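 Mutant yeast (mec2-1) grown with compound; growth inhibition relative to vehicle control reported.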

[3] = NCI Yeast Anticancer Drug Screen. Data for the sgs1 mgt1 strain (AID 161);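 note: 0% = growth of cultures given vehicle only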; settings: S. cerevisiae sgs1 mgt1 strain, at 50.0 µM, hits give high values
Method in brief: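 This yeast growth screen uses a strain with defined DNA-repair lesions; compound-treated growth is compared with vehicle-treated growth.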

[4] = NCI Yeast Anticancer Drug Screen. Data for the cln2 rad14 strain (AID 165);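 note: 0% = growth equal to vehicle treated cultures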; settings: S. cerevisiae cln2 rad14 strain, at 50.0 µM, hits give high values
Method in brief: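 Readout is yeast growth inhibition versus vehicle-treated controls, using a strain with cln2 and rad14 alterations exposed to compound.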

[5] = NCI Yeast Anticancer Drug Screen. Data for the bub3 strain (AID 167); settings: S. cerevisiae bub3 mutant strain, at 50.0 µM, hits give high values
Method in brief: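 Readout: yeast growth inhibition, expressed relative to vehicle-only wells. The test organism is a mutant strain from a panel with lesions in DNA repair or checkpoint genes.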

[6] = NCI Yeast Anticancer Drug Screen. Data for the mlh1 rad18 strain (AID 175); settings: S. cerevisiae mlh1 rad18 strain growth inhibition; at 50.0 µM; hits give high values
Method in brief: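 Genetically defined yeast (DNA repair-deficient) exposed to compounds; growth inhibition determined relative to vehicle.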

Measured: growth inhibition

O=C(Nc1ccc(S(=O)(=O)/N=c2\ncccn2C(=O)C(C(F)(F)F)C(F)(F)F)cc1)C(C(F)(F)F)C(F)(F)F
inactive: [1] -5% | [2] 11.9% | [3] -0.65% | [4] 22.2% | [5] 28.4% | [6] -26.8%

Clc1ccc(SCCCCSc2ccc(Cl)cc2)cc1
inactive: [1] 8.05% | [2] -6.7% | [3] 7.7% | [4] -3.45% | [5] 10.8% | [6] 10.8%

CC(O)(c1ccc(OCCC[N+](C)(C)C)cc1)C(C)(O)c1ccc(OCCC[N+](C)(C)C)cc1 (stereo not given)
inactive: [1] -25.5% | [2] -17.1% | [3] -39% | [4] 12.9% | [5] -16.9% | [6] -27.6%

CCN(CC)CCOC(=O)CCC(C)=O
inactive: [1] 6.35% | [2] -31.5% | [3] -7.65% | [4] 0.8% | [5] -9.1% | [6] 7.45%

Brc1ccc(-c2nnc(-c3ccc(Br)cc3)o2)cc1
inactive: [1] 14.8% | [2] -4.6% | [3] -0.8% | [4] -4.7% | [5] 0.25% | [6] 1.4%

O=C(Nc1ccccc1C(=O)O)C(=O)C(C(=O)c1ccccc1-c1ccccc1)C1OC(=O)c2ccccc21 (stereo not given)
inactive: [1] 26.1% | [2] 5.65% | [3] 4.2% | [4] -38.6% | [5] 6.25% | [6] 13.9%

C#CCn1c(=O)c2ccccc2n(CC#C)c1=O
inactive: [1] -10.3% | [2] -1.6% | [3] -6.3% | [4] 15.8% | [5] 9.05% | [6] 23.9%

CC1(C)CC(=O)N(Nc2ccccc2)C1=O
inactive: [1] -8.55% | [2] -7.6% | [3] -8.8% | [4] -7.35% | [5] -12.7% | [6] -13.7%

CC12CC(=O)OC(C1)C(=O)c1ccccc12 (stereo not given)
inactive: [1] 8.9% | [2] 16.1% | [3] 2.85% | [4] 4.45% | [5] 1.7% | [6] -3.15%

Clc1ccc2noc(-c3ccccc3)c2c1
inactive: [1] 22.6% | [2] 3.05% | [3] 4% | [4] 0.85% | [5] 0.7% | [6] 23.6%

COCCN1CC(=O)N2Cc3ccccc3CN2C(=O)C1
inactive: [1] -4.6% | [2] -13.8% | [3] -6.15% | [4] -9.5% | [5] -3% | [6] -6.65%

CC(=O)CC(=O)NCc1ccncc1
inactive: [1] -5.85% | [2] 8.1% | [3] 12.1% | [4] -44.3% | [5] 26.9% | [6] -1.9%

NC(=S)N/N=C(/CC(=O)c1ccc([N+](=O)[O-])cc1)C(=O)Nc1ncc([N+](=O)[O-])s1
inactive: [1] 51.9% | [2] 29% | [3] 30.1% | [4] 19.2% | [5] 53.2% | [6] 25.2%

Cc1cc2c(cc1Cl)SC(NNC(=O)c1ccccc1)=NS2(=O)=O
inactive: [1] -44.9% | [2] -31.7% | [3] -43.8% | [4] -42.2% | [5] -31.1% | [6] -38.2%

O=S1(=O)CCC(Br)c2ccccc2C1 (stereo not given)
inactive: [1] 6.15% | [2] 21% | [3] -7% | [4] 14.2% | [5] 3.85% | [6] -5.4%

Cc1ccc(NC(=O)C2C(=O)N(c3ccc(C)cc3)C(=O)/C2=N\NC(N)=S)cc1 (stereo not given)
inactive: [1] -29.7% | [2] -25.1% | [3] -38% | [4] -10.4% | [5] -10% | [6] -26.8%

CCOC(=O)CCC(NC(=O)c1ccc(Nc2cnc3ccc(C(F)(F)F)cc3n2)cc1)C(=O)OCC (stereo not given)
inactive: [1] 24.3% | [2] 6.45% | [3] 12.2% | [4] 14.1% | [5] 19.9% | [6] -23.8%

Cc1nc2cc(N)c(F)cc2[nH]1
inactive: [1] -14.6% | [2] -6.95% | [3] 21.4% | [4] 12.8% | [5] 16.4% | [6] -0.1%

C=C(CC/C=C\CO)[Si](C)(C)C
inactive: [1] -10.5% | [2] -20.1% | [3] 1.05% | [4] 7.35% | [5] 9.95% | [6] -9.5%

CC(=O)NC1c2ccccc2Oc2c(C)cccc21 (stereo not given)
inactive: [1] -8.8% | [2] 0.85% | [3] 1.7% | [4] -15.9% | [5] 2.75% | [6] 2.6%
